Values joined by “and” are separate entries in the source; they are usually repeats but may differ in a detail not shown here. Identical values can stand only once. About 2,000 (36%) of roughly 5,500 compounds were called active. Roughly 18% stayed inconclusive and do not appear here. Cut-off read from the data, not from the text of the source: active = normalized growth mostly below about 0.91 (no sharp cut-off); inconclusive = no clear call, values can overlap the other calls; inactive = mostly above about 0.92. The list shows a part of the results.
Assay: chemical genetic growth profiling, strain panel (AID 1159580);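 note: tested at 20 µM; growth read once vehicle control cultures reached saturation at 30 °C; 1 = growth at the plate median or of vehicle wells; lower values mean less growth of the strain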
Settings: S. cerevisiae deletion strains, growth OD

Measured: normalized growth

O=C(O)c1cccnc1
inactive: locus YAL013W, strain DEP1, hits give low values 0.987 | locus YAL021C, strain ccr4, hits give low values 1 | locus YAL026C, strain drs2, hits give low values 0.993 | locus YAL030W, strain snc1, hits give low values 0.994 | locus YBL061C, strain skt5, hits give low values 1.02 | locus YBR009C, strain hhf1, hits give low values 1.01 | locus YBR021W, strain FUR4, hits give low values 1.02 | locus YBR023C, strain chs3, hits give low values 1.01 | locus YBR171W, strain sec66, hits give low values 0.997 | locus YBR229C, strain ROT2, hits give low values 0.96 | locus YBR231C, strain swc5, hits give low values 0.996 | locus YBR279W, strain paf1, hits give low values 1 | locus YCL011C, strain gbp2, hits give low values 0.984 | locus YCL016C, strain dcc1, hits give low values 1.03 | locus YCL029C, strain bik1, hits give low values 1.01 | locus YCL061C, strain MRC1, hits give low values 1 | locus YCL069W, strain vba3, hits give low values 0.976 | locus YCR088W, strain abp1, hits give low values 0.992 | locus YDL005C, strain med2, hits give low values 0.98 | locus YDL035C, strain GPR1, hits give low values 0.968 | locus YDL040C, strain nat1, hits give low values 0.987 | locus YDL074C, strain BRE1, hits give low values 1.02 | locus YDL101C, strain DUN1, hits give low values 1.01 | locus YDL134C, strain PPH21, hits give low values 0.984 | locus YDL185W, strain tfp1, hits give low values 1.01 | locus YDL192W, strain arf1, hits give low values 1 | locus YDR001C, strain nth1, hits give low values 0.992 | locus YDR069C, strain doa4, hits give low values 1.01 | locus YDR101C, strain arx1, hits give low values 1.02 | locus YDR137W, strain rgp1, hits give low values 1.05 | locus YDR150W, strain NUM1, hits give low values 0.983 | locus YDR159W, strain sac3, hits give low values 0.977 | locus YDR162C, strain NBP2, hits give low values 0.985 | locus YDR195W, strain ref2 1.01 | locus YDR297W, strain sur2, hits give low values 0.996 | locus YDR318W, strain mcm21, hits give low values 1.04 | locus YDR334W, strain swr1, hits give low values 0.971 | locus YDR335W, strain msn5, hits give low values 0.993 | locus YDR388W, hits give low values 1 | locus YDR392W, strain spt3, hits give low values 0.973 | locus YDR502C, strain sam2, hits give low values 1 | locus YEL003W, strain gim4, hits give low values 0.985 | locus YEL037C, strain rad23, hits give low values 0.977 | locus YEL061C, strain CIN8 (second series), hits give low values 0.98 | locus YEL061C, strain CIN8, hits give low values 0.989 | locus YER015W, strain faa2, hits give low values 0.998 | locus YER016W, strain bim1, hits give low values 0.992 | locus YER110C, hits give low values 0.985 | locus YER111C, strain swi4, hits give low values 0.999 | locus YER155C, strain BEM2 (second series), hits give low values 0.995 | locus YER155C, strain BEM2, hits give low values 1.02 | locus YER167W, strain BCK2, hits give low values 0.982 | locus YFR010W, strain ubp6, hits give low values 0.995 | locus YGL078C, strain dbp3, hits give low values 1 | locus YGL086W, strain mad1, hits give low values 1.02 | locus YGL167C, strain pmr1, hits give low values 1.01 | locus YGL173C, strain kem1, hits give low values 1.01 | locus YGL227W, strain vid30, hits give low values 0.987 | locus YGL240W, strain doc1, hits give low values 1.01 | locus YGL248W, strain PDE1, hits give low values 0.983 | locus YGL253W, strain hxk2, hits give low values 0.987 | locus YGR078C, strain PAC10, hits give low values 1.04 | locus YGR135W, strain pre9, hits give low values 1.05 | locus YGR229C, strain SMI1, hits give low values 1.03 | locus YGR252W, strain gcn5, hits give low values 0.919 | locus YHR013C, strain ard1, hits give low values 1.04 | locus YHR027C, strain rpn1, hits give low values 1.01 | locus YHR030C, strain SLT2, hits give low values 0.997 and 1 | locus YHR079C, strain IRE1 (second series), hits give low values 1.01 | locus YHR079C, strain IRE1, hits give low values 1.03 | locus YHR094C, strain hxt1, hits give low values 0.999 | locus YHR129C, strain ARP1, hits give low values 1.01 | locus YHR142W, strain chs7, hits give low values 1.01 | locus YHR200W, strain rpn10, hits give low values 1.02 | locus YIL066C, strain RNR3, hits give low values 0.982 | locus YIL073C, strain SPO22, hits give low values 1.01 | locus YIL125W, strain kgd1, hits give low values 0.984 | locus YIR030C, strain dcg1, hits give low values 0.996 | locus YJL092W, strain hpr5, hits give low values 0.978 | locus YJL095W, strain BCK1 (second series), hits give low values 1 | locus YJL095W, strain BCK1, hits give low values 1.05 and 0.999 | locus YJL115W, strain asf1, hits give low values 0.973 | locus YJL129C, strain trk1, hits give low values 0.949 | locus YJL134W, strain LCB3, hits give low values 0.991 | locus YJL154C, strain vps35, hits give low values 0.977 | locus YJL164C, strain tpk1, hits give low values 1.02 | locus YJL166W, strain qcr8, hits give low values 0.988 | locus YJL168C, strain set2, hits give low values 1 | locus YJL187C, strain SWE1 (second series), hits give low values 0.996 | locus YJL187C, strain SWE1, hits give low values 0.99 | locus YJR043C, strain POL32, hits give low values 1.05 | locus YJR066W, strain TOR1, hits give low values 0.971
